We go through 44 compounds from PubChem BioAssay.

Assay [1] has as its target PEG-3 (UniProt Q6IN02). The assay can be described thus: inhibition of PEG-3 promoter-driven reporter – cell-based, HeLa, luciferase, CREF/GAPDH counter-screen panel, dose response (AID 624167). The note with it: CREF/GAPDH counter-screens; HeLa PEG-Prom luciferase reporter, overnight, run 1, dose range 1, at 100 µM (top of the series) unless noted. A general note: The purpose of a counterscreen is to sort out artefacts and off-target activity.

The target in assay [2] is PEG-3 (UniProt Q6IN02). The assay is described as above. The settings on record: CREF/GAPDH counter-screens; HeLa PEG-Prom luciferase reporter, overnight, run 2, dose range 1, at 100 µM (top of the series) unless noted.
Sequence of PEG-3 (Q6IN02 whole entry, looked up): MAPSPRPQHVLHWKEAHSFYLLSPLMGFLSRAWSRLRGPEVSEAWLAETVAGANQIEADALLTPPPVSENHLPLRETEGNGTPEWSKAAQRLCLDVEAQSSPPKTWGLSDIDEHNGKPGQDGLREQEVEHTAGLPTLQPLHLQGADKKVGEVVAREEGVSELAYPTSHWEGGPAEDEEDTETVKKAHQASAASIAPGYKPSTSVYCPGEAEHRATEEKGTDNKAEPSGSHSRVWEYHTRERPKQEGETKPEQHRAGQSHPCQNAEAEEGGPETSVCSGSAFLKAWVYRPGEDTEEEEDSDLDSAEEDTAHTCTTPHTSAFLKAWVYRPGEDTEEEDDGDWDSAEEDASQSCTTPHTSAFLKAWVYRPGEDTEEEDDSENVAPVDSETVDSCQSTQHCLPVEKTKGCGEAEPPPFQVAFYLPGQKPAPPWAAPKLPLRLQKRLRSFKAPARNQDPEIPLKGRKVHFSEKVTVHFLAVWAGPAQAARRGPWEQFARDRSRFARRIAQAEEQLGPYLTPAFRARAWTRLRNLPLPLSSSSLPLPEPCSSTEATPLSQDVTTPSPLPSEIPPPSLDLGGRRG

As a reminder, the inhibition is the change of the read-out against control, counted positive when it falls. As for `Cc1cc(C)nc(NC(=O)c2c(F)c(F)c(F)c(C(=O)Nc3cc(C)cc(C)n3)c2F)c1`, the inhibition in assay [1] worked out at 96.5%; in assay [2], 98.3%.

Consider `COc1cccc(CN(C)C(=O)c2cc(-c3cccs3)nc3ccccc23)c1`, for which the values for the inhibition in assay [1] and in assay [2] were 84% and 101%, respectively.

In the case of `C/C(=N\N=C(N)N)c1ccc(Cl)cc1Cl`, the values for the inhibition in assay [1] and in assay [2] were 99.4% and 101%, respectively.

Consider `O=C1/C(=C/c2ccccc2Cl)SC(=S)N1CCCC(=O)N(CCO)c1ccccc1`, for which the inhibition stood at 99.7% in assay [1] and 102% in assay [2].

On to `CNCC[C@H](Oc1cccc2ccccc12)c1cccs1`, for which the values for the inhibition in assay [1] and in assay [2] were 102% and 98.8%, respectively.

Regarding `CCc1nc(Sc2nnnn2-c2ccccc2)c2c3c(sc2n1)CCCC3`, the values for the inhibition in assay [1] and in assay [2] were 68.7% and 91.8%, respectively.

In the case of `Cc1cc(Sc2ncnc(N)c2[N+](=O)[O-])ncn1`, the inhibition in assay [1] and in assay [2] was 102% throughout.

Turning to `COc1ccc(-c2oc3ccc(-c4cc(OC)c(OC)c(OC)c4)cc3c2C#Cc2ccccn2)cc1`, the inhibition worked out at 26.8% in assay [1] and 53.3% in assay [2].

As for `COc1ccc(/C=C/C(=O)c2ccc3c(c2)OCCO3)cc1[N+](=O)[O-]`, the results for the inhibition in assay [1] and in assay [2] were 97.9% and 99%, respectively.

`CN1CCC(N(C)C(=O)/C=C/c2cn(-c3ccccc3)nc2-c2cccs2)CC1`: the inhibition in assay [1] and in assay [2] was 102% throughout.

Take `CCN(CC)CCn1c2ccccc2c2cnc(N)c(C#N)c21`: the inhibition worked out at 101% in assay [1] and 102% in assay [2].

As for `NC(=O)C1CCN(C2=C(Cl)C(=O)c3ccccc3C2=O)CC1`, the values for the inhibition in assay [1] and in assay [2] were 100% and 97.8%, respectively.

For the compound `COc1cccc(-c2cnc3c(NC=O)cc(-c4cccc(C(=O)N(C)C)c4)cn23)c1`, the inhibition turned out to be 98.8% in assay [1] and 97.5% in assay [2].

On to `CCN1CCN(c2ncc(C(=O)Nc3cc(Cl)ccc3OC)c3ccccc23)CC1`, for which the inhibition in assay [1] came to 100%; in assay [2], 98.7%.

For `CCOC(=O)c1cccc(Nc2nc(-c3cccnc3)nc3ccccc23)c1`, the inhibition in assay [1] worked out at 98.9%; in assay [2], 101%.

Consider `COc1ccc(CN(C)C(=O)c2cc(-c3ccccc3)nc3ccc(C)cc23)c(OC)c1OC`, for which the inhibition in assay [1] was 94.8%; in assay [2], 96.5%.

Consider `CC(C)c1ccc(NC(=O)Nc2nc(C(C)N)cs2)cc1` (stereo not drawn), for which the inhibition in assay [1] is 100%; in assay [2], 98.9%.

Consider `CCOC(=O)c1c(NC(C)=O)sc2c(OCC(O)CNC(C)(C)C)c(Br)ccc12` (stereo not drawn), for which the inhibition in assay [1] came to 102%; in assay [2], 93.7%.

As for `COc1ccc(C)cc1Nc1n[n+](-c2ccccc2)c(-c2ccc(N(C)C)cc2)s1`, the inhibition in assay [1] amounted to 97.2%; in assay [2], 100%.

For `COC(=O)Cc1[nH]n(-c2nc3ccccc3s2)c(=O)c1C(C)=Nc1ccc(Cl)cc1`, the inhibition was found to be 88.1% in assay [1] and 94.2% in assay [2].

For the compound `O=C(C[n+]1ccc(-c2cc(C(=O)Nc3cccc(C(F)(F)F)c3)c3ccccc3n2)cc1)c1cccc([N+](=O)[O-])c1`, the inhibition in assay [1] worked out at 101%; in assay [2] it was 102%.

In the case of `CCN(Cc1ccccc1)S(=O)(=O)c1ccc(C(=O)N(CCCN(C)C)c2nc3cc4c(cc3s2)OCO4)cc1`, the inhibition in assay [1] was determined as 102%; in assay [2], 101%.

As to `CCCOc1ccc(NC(=O)CC2C(=O)N(CC)C(=S)N2CCCN2CCN(Cc3ccccc3)CC2)cc1` (stereo not drawn), the inhibition stood at 98.9% in assay [1] and 101% in assay [2].

For the compound `O=S(=O)(CC(CN1CCCCC1)N1CCCCC1)c1ccccc1` (stereo not drawn), the inhibition in assay [1] and in assay [2] was 102% throughout.

In the case of `CCOc1cc(/C=N/Nc2nc(-c3cccc(S(=O)(=O)N4CCCC4)c3)cs2)ccc1O`, the figures for the inhibition in assay [1] and in assay [2] were 77.8% and 95.5%, respectively.

As to `CCN(CC)CCSc1nnc2c3cc(C)ccc3n(Cc3ccccc3)c2n1`, the inhibition in assay [1] came out at 102%; in assay [2], 99.8%.

On to `CCN(C(=O)CSc1nc2n[nH]c(C)c2c(=N)n1-c1ccc(Cl)c(C)c1)c1cccc(C)c1`, for which the inhibition is 70.5% in assay [1] and 78% in assay [2].

With `CCOC(=O)c1sc2nc(CSc3ccccc3)nc(N3CCCN(C)CC3)c2c1C`, the inhibition amounted to 101% in assay [1] and 99% in assay [2].

For the compound `CCCOC(=O)c1cccc(Nc2nc(-c3cccnc3)nc3ccccc23)c1`, the inhibition was determined as 99% in assay [1] and 101% in assay [2].

In the case of `CC(=O)NC(c1ccc(C)cc1)c1cc(Cl)c2cccnc2c1O` (stereo not drawn), the inhibition was determined as 88.1% in assay [1] and 89.7% in assay [2].

Take `Cc1cccc2c1-c1sc(C(=O)NCCCN3CCCC(C)C3)cc1CO2` (stereo not drawn): the values for the inhibition in assay [1] and in assay [2] were 99.3% and 98.5%, respectively.

As for `CCOc1ccc2[nH]c3c(NCCc4ccc(OC)c(OC)c4)ncnc3c2c1`, the inhibition was 99% in assay [1] and 100% in assay [2].

Turning to `O=C(Nc1ccc(-c2nc3ccccc3o2)cc1)c1ccc(N2CCOCC2)c([N+](=O)[O-])c1`, the inhibition in assay [1] stood at 17.1%; in assay [2] it was 37.6%.

As to `O=C(O)CN1C(=O)/C(=C\c2ccccc2OCc2ccc(Cl)cc2Cl)SC1=S`, the figures for the inhibition in assay [1] and in assay [2] were 102% and 99.9%, respectively.

Turning to `COc1ccc(CCNC(=O)c2cc3c(=O)n4ccccc4nc3n(C3CCCCC3)c2=N)cc1`, the inhibition in assay [1] and in assay [2] was 102% each time.

Regarding `CCOc1cc(CNCCCN2CCOCC2)ccc1OCC(=O)Nc1cccc2ccccc12`, the inhibition in assay [1] was 100%; in assay [2], 101%.

`CCOC(=O)C1=C(COCCN)NC(C)=C(C(=O)OC)C1c1ccccc1Cl` (stereo not drawn): the inhibition was 98.7% in assay [1] and 100% in assay [2].

With `COc1ccc(CN(C)C(=O)C(Cc2ccccc2)NC(=O)c2ccccc2)cc1F` (stereo not drawn), the inhibition came to 99.1% in assay [1] and 98.2% in assay [2].

As to `CC1(Cc2ccc(Cl)c(Cl)c2)C(=O)Nc2ccc(S(=O)(=O)NC3CCCCC3)cc21` (stereo not drawn), the inhibition in assay [1] amounted to 92.8%; in assay [2], 95.4%.

As for `CCC1CCCCN1S(=O)(=O)c1ccc(C(=O)N(CCCN(C)C)c2nc3cc4c(cc3s2)OCO4)cc1` (stereo not drawn), the inhibition was 101% in assay [1] and 96.1% in assay [2].

As for `Cc1ccc(-c2nc(C(Cl)Cl)c3ccccc3n2)cc1`, the values for the inhibition in assay [1] and in assay [2] were 96.2% and 97.4%, respectively.

Turning to `CC(C)CC(N)c1csc(Nc2ccc(C(=O)N(C)Cc3ccccc3)cn2)n1` (stereo not drawn), the inhibition in assay [1] was 96.3%; in assay [2], 102%.

In the case of `Cc1ccc2nc(N(CCCN(C)C)C(=O)c3ccc4c(c3)CCCC4)sc2c1`, the inhibition in assay [1] came out at 99.5%; in assay [2], 101%.

Take `CCOC(=O)c1c(NC(=O)COc2ccccc2F)sc2c1CC(C)(C)NC2(C)C`: the inhibition amounted to 89.1% in assay [1] and 102% in assay [2].
